The values below come from the supplement of paper PMC7393113.

The structures appear in SMILES notation. Structures can show the parent of a compound that is named as a salt. ± gives the standard deviation of the averaged measurements.

This assay relates to iBMDM (immortalised mouse bone-marrow-derived macrophages), LPS-stimulated. Description: mitochondrial superoxide (MitoSOX fluorescence) fold increase over unstimulated control; higher = more LPS-induced mitochondrial ROS (less inhibition). The settings on record: inhibitor concentration: 500 nM; LPS: 100 ng/ml; time after LPS: 1 h. An outline of the steps: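 Mitochondrial superoxide values are mean fold induction compared with untreated macrophages. Triplicate wells of immortalised mouse bone-marrow-derived macrophages in phenol-red-free 1% FCS/DMEM received kinase inhibitors (500 nM) for 30 min, then 1 μM MitoSox for 10 min, then LPS (100 ng/ml). Fluorescence (510/580 nm) was taken every 60 min for 4 h.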
On to `O=C(Nc1c[nH]nc1-c1nc2ccc(CN3CCOCC3)cc2[nH]1)NC1CC1`, for which the mitochondrial superoxide stood at 1.34 ± 0.02. The compound `COc1cc(N2CCC(N(C)C)CC2)ccc1Nc1ncc(Cl)c(Nc2ccccc2P(C)(C)=O)n1` showed a mitochondrial superoxide of 1.15 ± 0.031. Compound `Cc1cn(-c2cc(NC(=O)c3ccc(C)c(Nc4nccc(-c5cccnc5)n4)c3)cc(C(F)(F)F)c2)cn1` [Nilotinib (AMN-107)] registered a mitochondrial superoxide of 1.45 ± 0.049. For `COc1ccc(F)c(F)c1C(=O)c1cnc(NC2CCN(S(C)(=O)=O)CC2)nc1N`, the mitochondrial superoxide was 1.28 ± 0.081. Consider `Cc1[nH]c(/C=C2\C(=O)Nc3ccccc32)c(C)c1CCC(=O)O` [TSU-68 (SU6668, Orantinib)], for which the mitochondrial superoxide stood at 2.12 ± 0.096. `CN(C[C@@H]1COCCO1)S(=O)(=O)Nc1ccc2ccc3ncc(-c4cnn(C)c4)cc3c(=O)c2c1` registered a mitochondrial superoxide of 1.26 ± 0.029.

For the compound `COCCOc1ccc2c(c1)ncn2-c1ccc2cccc(N3CCC(N)CC3)c2n1`, the mitochondrial superoxide turned out to be 1.15 ± 0.048. Then `CNC(=O)c1c(F)cccc1Nc1nc(Nc2cc3c(cc2OC)CCN3C(=O)CN(C)C)nc2[nH]ccc12`, with 1.28 ± 0.057. The compound `CCC[C@H](NC(=O)/C(C#N)=C/c1cccc(Br)n1)c1ccccc1` [Degrasyn (WP1130)] showed a mitochondrial superoxide of 1.18 ± 0.047. Consider `O=C(NCc1cccc(O)c1)Nc1nc(-c2ccncc2)cs1`, for which the mitochondrial superoxide worked out at 1.36 ± 0.026. For the compound `O=C(Cc1ccc(-c2ccc(OCCN3CCOCC3)cc2)cn1)NCc1ccccc1`, the mitochondrial superoxide came out at 1.31 ± 0.1. The value for `CCCCCCCCc1ccc(CCC(N)(CO)CO)cc1` [Fingolimod (FTY720) HCl] was 1.15 ± 0.043; that for `O=C(NC1CCNCC1)c1n[nH]cc1NC(=O)c1c(Cl)cccc1Cl` was 1.13 ± 0.061; that for `O=C1Nc2ccc(I)cc2C1=Cc1cc(Br)c(O)c(Br)c1` was 1.1 ± 0.039.
